# Assay results reported in PubChem BioAssay (NCI).
# Compounds without any hit were thinned out: in the full panel of roughly 79,000, 15% have a hit. Unmarked numbers belong to inactive results. Active and inactive are the calls of the source. No stated cut-off is given here; in the data, active means growth inhibition above about 70%; inactive means the rest.
# What was measured:
# [1] = NCI Yeast Anticancer Drug Screen. Data for the rad52 strain (AID 147);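 further: 0% = growth of vehicle-treated control cultures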; conditions: S. cerevisiae rad52 mutant growth inhibition, stronger effect = higher value
# Outline: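 Vehicle-treated cultures served as the reference for growth inhibition of compound-exposed yeast bearing a DNA repair mutation.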
# [2] = NCI Yeast Anticancer Drug Screen. Data for the wt1 strain (AID 149);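 further: 0% = growth of vehicle-treated wt1 cultures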; conditions: S. cerevisiae wt1 strain (SPY 50644) growth inhibition, stronger effect = higher value
# Outline: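 Compounds are added to wt1 yeast cultures. Growth is then measured. Inhibition is expressed relative to vehicle-treated controls.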
# [3] = NCI Yeast Anticancer Drug Screen. Data for the rad50EPP+ strain (AID 151);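 further: 0% = growth of vehicle-treated control cultures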; conditions: S. cerevisiae rad50 mutant strain, stronger effect = higher value
# Outline: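 In this screen, rad50EPP+ yeast were exposed to compounds. Growth inhibition was scored against vehicle-treated controls.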
# [4] = NCI Yeast Anticancer Drug Screen. Data for the mgt1 strain (AID 153); conditions: S. cerevisiae mgt1 mutant growth inhibition, stronger effect = higher value
# Outline: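 mgt1 strain exposed; growth vs vehicle control recorded as inhibition.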
# [5] = NCI Yeast Anticancer Drug Screen. Data for the rad50 strain (AID 155);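 further: 0% = growth of vehicle-only cultures of the same strain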; conditions: S. cerevisiae rad50 strain growth inhibition, stronger effect = higher value
# Outline: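 Inhibition values express reduced yeast growth in compound-treated cultures relative to vehicle-treated controls.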
# [6] = NCI Yeast Anticancer Drug Screen. Data for the mec2-1 strain (AID 157); conditions: S. cerevisiae mec2-1 strain, stronger effect = higher value
# Outline: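 Vehicle-treated cultures served as reference for growth inhibition of compound-exposed mec2-1 yeast.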
# [7] = NCI Yeast Anticancer Drug Screen. Data for the rad14 strain (AID 159);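 further: 0% = growth of vehicle-treated control cultures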; conditions: S. cerevisiae rad14 strain growth inhibition, stronger effect = higher value
# Outline: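 A mutant yeast strain defective in DNA damage repair is treated with compound; inhibition of its growth is scored against untreated, vehicle-exposed cultures.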
# [8] = NCI Yeast Anticancer Drug Screen. Data for the sgs1 mgt1 strain (AID 161);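 further: 0% = growth of cultures given vehicle only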; conditions: S. cerevisiae sgs1 mgt1 strain, stronger effect = higher value
# Outline: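 Inhibition of yeast growth, normalised to vehicle-treated controls, is reported for a strain bearing genetic alterations in DNA damage repair.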
# [9] = NCI Yeast Anticancer Drug Screen. Data for the cln2 rad14 strain (AID 165);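 further: 0% = growth equal to vehicle treated cultures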; conditions: S. cerevisiae cln2 rad14 strain, stronger effect = higher value
# Outline: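 Each compound was tested on cln2 rad14 yeast. Inhibition of growth was calculated against vehicle-exposed controls.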
# [10] = NCI Yeast Anticancer Drug Screen. Data for the bub3 strain (AID 167); conditions: S. cerevisiae bub3 mutant strain, stronger effect = higher value
# Outline: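 Steps: expose the mutant yeast strain to compound; grow alongside vehicle-treated cultures; measure growth; express inhibition against the vehicle cultures.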
# [11] = NCI Yeast Anticancer Drug Screen. Data for the wt2 strain (AID 169);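 further: 0% = growth of vehicle-treated yeast cultures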; conditions: S. cerevisiae wt2 strain growth inhibition, stronger effect = higher value
# Outline: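 Inhibition of yeast growth was determined after compound treatment, normalised to controls receiving only vehicle.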
# [12] = NCI Yeast Anticancer Drug Screen. Data for the mlh1 strain (AID 171);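 further: 0% = growth of vehicle-treated control cultures of the same strain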; conditions: S. cerevisiae mlh1 strain growth inhibition, stronger effect = higher value
# Outline: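 Vehicle-normalised growth inhibition of a repair- or checkpoint-altered yeast strain following compound treatment.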
# [13] = NCI Yeast Anticancer Drug Screen. Data for the sgs1 strain (AID 173);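 further: 0% = growth of vehicle-only control cultures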; conditions: S. cerevisiae sgs1 mutant, stronger effect = higher value
# Outline: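 Screen format: yeast with repair or checkpoint alterations, compound exposure, growth read relative to vehicle.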
# [14] = NCI Yeast Anticancer Drug Screen. Data for the mlh1 rad18 strain (AID 175); conditions: S. cerevisiae mlh1 rad18 strain growth inhibition, stronger effect = higher value
# Outline: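 Vehicle-treated cultures served as the reference for growth inhibition in a yeast strain carrying DNA damage repair alterations exposed to each compound.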
# [15] = NCI Yeast Anticancer Drug Screen. Data for the rad18 strain (AID 177); conditions: S. cerevisiae rad18 mutant growth inhibition, stronger effect = higher value
# Outline: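 Test articles were incubated with altered yeast defective in DNA damage repair. Results are given as inhibition of growth versus vehicle.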
# [16] = at 5.0 µM (retest, dose inferred, filed as 0.5)
# [17] = at 50.0 µM (retest, dose inferred, filed as 5.0)
smiles,measurement,setting,value
CC[C@@]1(O)C[C@H](OC2CC(N(C)C)C(O)C(C)O2)c2c(O)c3c(c(O)c2[C@H]1OC1CC(N(C)C)C(O)C(C)O1)C(=O)c1cccc(O)c1C3=O (stereo partly drawn),growth inhibition,[1]; at 1.2 µM,36%
same,growth inhibition,[1]; at 3.7 µM,38%
same,growth inhibition,[1]; at 11.0 µM,35%
same,growth inhibition,[1]; at 33.0 µM,46%
same,growth inhibition,[1]; at 100.0 µM,92% (active)
same,growth inhibition,[2]; at 1.2 µM,-8%
same,growth inhibition,[2]; at 3.7 µM,4%
same,growth inhibition,[2]; at 11.0 µM,7%
same,growth inhibition,[2]; at 33.0 µM,12%
same,growth inhibition,[2]; at 100.0 µM,42%
same,growth inhibition,[3]; at 1.2 µM,20%
same,growth inhibition,[3]; at 3.7 µM,26%
same,growth inhibition,[3]; at 11.0 µM,25%
same,growth inhibition,[3]; at 33.0 µM,21%
same,growth inhibition,[3]; at 100.0 µM,34%
same,growth inhibition,[4]; at 1.2 µM,16%
same,growth inhibition,[4]; at 3.7 µM,20%
same,growth inhibition,[4]; at 11.0 µM,13%
same,growth inhibition,[4]; at 33.0 µM,18%
same,growth inhibition,[4]; at 100.0 µM,87% (active)
same,growth inhibition,[5]; at 1.2 µM,15%
same,growth inhibition,[5]; at 3.7 µM,14%
same,growth inhibition,[5]; [16],16%
same,growth inhibition,[5]; at 11.0 µM,11%
same,growth inhibition,[5]; at 33.0 µM,27%
same,growth inhibition,[5]; [17],65%
same,growth inhibition,[5]; at 50.0 µM,83.1% (active)
same,growth inhibition,[5]; at 100.0 µM,90% (active)
same,growth inhibition,[6]; at 1.2 µM,10%
same,growth inhibition,[6]; at 3.7 µM,-1%
same,growth inhibition,[6]; [16],10%
same,growth inhibition,[6]; at 11.0 µM,3%
same,growth inhibition,[6]; at 33.0 µM,-4%
same,growth inhibition,[6]; [17],23%
same,growth inhibition,[6]; at 50.0 µM,85% (active)
same,growth inhibition,[6]; at 100.0 µM,62%
same,growth inhibition,[7]; at 1.2 µM,15%
same,growth inhibition,[7]; at 3.7 µM,15%
same,growth inhibition,[7]; at 11.0 µM,17%
same,growth inhibition,[7]; at 33.0 µM,16%
same,growth inhibition,[7]; at 100.0 µM,83% (active)
same,growth inhibition,[8]; [16],5%
same,growth inhibition,[8]; [17],89% (active)
same,growth inhibition,[8]; at 50.0 µM,88.2% (active)
same,growth inhibition,[9]; [16],8%
same,growth inhibition,[9]; [17],71% (active)
same,growth inhibition,[9]; at 50.0 µM,75.8% (active)
same,growth inhibition,[10]; at 1.2 µM,8%
same,growth inhibition,[10]; at 3.7 µM,12%
same,growth inhibition,[10]; [16],-9%
same,growth inhibition,[10]; at 11.0 µM,6%
same,growth inhibition,[10]; at 33.0 µM,10%
same,growth inhibition,[10]; [17],77% (active)
same,growth inhibition,[10]; at 50.0 µM,83.4% (active)
same,growth inhibition,[10]; at 100.0 µM,84% (active)
same,growth inhibition,[11]; at 1.2 µM,-21%
same,growth inhibition,[11]; at 3.7 µM,-24%
same,growth inhibition,[11]; at 11.0 µM,-44%
same,growth inhibition,[11]; at 33.0 µM,-4%
same,growth inhibition,[11]; at 100.0 µM,94% (active)
same,growth inhibition,[12]; at 1.2 µM,20%
same,growth inhibition,[12]; at 3.7 µM,20%
same,growth inhibition,[12]; at 11.0 µM,16%
same,growth inhibition,[12]; at 33.0 µM,10%
same,growth inhibition,[12]; at 100.0 µM,88% (active)
same,growth inhibition,[13]; at 1.2 µM,14%
same,growth inhibition,[13]; at 3.7 µM,9%
same,growth inhibition,[13]; at 11.0 µM,11%
same,growth inhibition,[13]; at 33.0 µM,18%
same,growth inhibition,[13]; at 100.0 µM,89% (active)
same,growth inhibition,[14]; [16],13%
same,growth inhibition,[14]; [17],63%
same,growth inhibition,[14]; at 50.0 µM,85% (active)
same,growth inhibition,[15]; at 1.2 µM,6%
same,growth inhibition,[15]; at 3.7 µM,12%
same,growth inhibition,[15]; at 11.0 µM,5%
same,growth inhibition,[15]; at 33.0 µM,30%
same,growth inhibition,[15]; at 100.0 µM,88% (active)
